The campaign covered roughly 420,000 compounds. About 50,000 (12%) were called active. A call without a number means that no potency is given here. Another 26% or so got no clear call; they are omitted. This is one part of a sample in which actives are shown more often than they occur. Calls come from the whole dose curve; as a rule, active = well fitted inhibition curve with a large enough effect; inconclusive = small, poorly fitted or top-dose-only effect; inactive = flat fitted curve, though single readings scatter.
experiment: qHTS for Inhibitors of human tyrosyl-DNA phosphodiesterase 1 (TDP1): qHTS in cells in presence of CPT; settings: chicken DT40 Tdp1-/-;hTDP1 cells + 20 nM CPT, ATP luminescence, 48 h; series mostly up to 46.2 µM; note: nearly all actives have a fitted effect of over 55% in size
Summary of the method: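 Chicken DT40 Tdp1-/- cells complemented with human TDP1, 400 cells/well, exposed to compounds plus 20 nM camptothecin for at least 48 h at 37 C; viability read as ATP content by CellTiter-Glo luminescence.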
Potency is the fitted concentration of half-maximal effect.

| SMILES | Potency |
| --- | --- |
| CC(=O)N1CCc2cc(Br)cc(S(=O)(=O)CCC(=O)Nc3c(C)n(C)n(-c4ccccc4)c3=O)c21 | inactive |
| COc1ccc(S(=O)(=O)NCCc2c[nH]c3ccccc23)cc1OC | inactive |
| Cc1ccc(S(=O)(=O)N2CCC(=O)N([C@H](COCc3ccccc3)C(C)C)CC2)cc1 | inactive |
| CS(=O)(=O)C1=NN2C(=N)/C(=C\c3ccc(OCCOc4ccccc4)cc3)C(=O)N=C2S1 | inactive |
| O=C(CN1CCOc2ccccc21)N1CCC(Cc2ccccc2)CC1 | 13 µM (active) |
| Cc1cccc(Cn2c(=O)n(CCC(=O)NCCc3ccc(Cl)cc3)c(=O)c3sccc32)c1 | inactive |
| NC(=O)C1=C[C@H](c2csc3ccccc23)C[C@H](OCc2ccc(CO)cc2)O1 | 14.6 µM (active) |
| CCCN(CC(=O)Nc1ccccc1C)C(=O)c1ccc(OCC(=O)N2CCOCC2)c(OCC)c1 | inactive |
| COc1cccc(-n2c(=S)sc3c(=O)n(-c4ccccc4C)c(SCC(=O)O)nc32)c1 | inactive |
| CC(=O)Nc1ccc(S(=O)(=O)N(C)CC(=O)NCCC2=CCCCC2)cc1 | inactive |
| COc1ccccc1NC(=O)N(O)C1(C#N)CCCCC1 | inactive |
| CCc1ccccc1N1CN(Cc2ccco2)CNC1=S | inactive |
| O=C(CN1C(=O)CSC1=O)N1CCCC(Nc2ccc(F)cc2)C1 (centres undefined) | inactive |
| Cc1ccc(C)n1NC(=O)c1ccc([N+](=O)[O-])cc1 | inactive |
| Cn1cnc([N+](=O)[O-])c1Sc1ccccc1 | 18.4 µM (active) |
| Cc1ccc(C)c(NC(=S)NNC(=S)Nc2ccc(C(C)C)cc2)c1 | inactive |
| CCC(=O)Nc1ccc2c(c1)nc(CCN1CCN(C)CC1)n2C | inactive |
| Nc1c(-c2ccccc2)nnn1Cc1ccccc1 | inactive |
| COc1ccc(CCNC(=O)CCc2ccccc2O)cc1OC | inactive |
| Cc1ccnc(NS(=O)(=O)c2ccc(NC(=O)c3oc4ccccc4c3C)cc2)n1 | inactive |

| SMILES | Potency |
| --- | --- |
| Cc1ccc(S(=O)(=O)N[C@@H](Cc2ccccc2)C(=O)N2CCC(C(=O)N[C@H](C(=O)O)C(C)O)CC2)cc1 (some centres undefined) | inactive |
| Cc1cccc(C)c1NC(=O)CNC(=O)c1ccc(N2CCOCC2)c([N+](=O)[O-])c1 | inactive |
| COc1ccc(C(=O)NC2CC2)cc1OC1CCN(Cc2cnn(C)c2)CC1 | inactive |
| COc1cccc(NC(=O)N2CCC(NC(=O)C(Cc3cccc(C)c3)NC(C)=O)CC2)c1 (centres undefined) | inactive |
| O=C(CCS(=O)(=O)c1cc(Br)cc2c1N(C(=O)C1CC1)CC2)Nc1ccc(Br)cc1F | inactive |
| CCCOc1ccc(/C(O)=C2/C(=O)C(=O)N(CCN(C)C)C2c2ccc(OC)c(OC)c2)cc1 (centres undefined) | inactive |
| Cc1ccc(NC(=O)c2nc(S(=O)(=O)Cc3cccc(C)c3)ncc2Cl)cc1 | 0.651 µM (active) |
| CCN(CC)CCn1cnc2c1c(=O)n(CCOC(=O)c1cc(OC)c(OC)c(OC)c1)c(=O)n2C | inactive |
| CCn1cc(C(=O)NC2CCCCCC2)c(=O)c2cc(S(=O)(=O)N3CCCCC3)ccc21 | 29.1 µM (active) |
| CC(=O)Nc1ccc(S(=O)(=O)Nc2ccc(N3CCCCC3)cc2)cc1 | 4.61 µM (active) |
| CC(=O)Nc1nonc1-c1nc2ccccc2n1Cc1ccccn1 | inactive |
| CCOc1cc(C2C(C(=O)Nc3ccc(OC)cc3)=C(C)Nc3nc(SC)nn32)ccc1O (centres undefined) | inactive |
| CCOC(=O)c1c(N)n(-c2cccc(C)c2C)c2nc3ccccc3nc12 | inactive |
| Cc1nn(-c2ccccc2)c(Cl)c1/C=N/NC(=O)c1nn(C)cc1[N+](=O)[O-] | inactive |
| Cc1cccc(N=C2SC(C)CN2C(=O)CN2C(=O)NC3(CCCC3)C2=O)c1 (centres undefined) | inactive |
| CCc1cccc(NC(=O)CCC(=O)O)c1 | inactive |
| CC(C)(C)C(=O)COC(=O)c1cc(S(=O)(=O)N2CCCCC2)ccc1N1CCOCC1 | inactive |
| Cc1cccc(C)c1NC(=O)CN1C(=O)C(C)Oc2ccccc21 (centres undefined) | inactive |
| O=C(NCC(=O)N(c1ccccc1)C(C(=O)NCC1CCCO1)c1ccccc1)c1cccs1 (centres undefined) | inactive |
| Cc1cccc(C2c3c(n(C)c(=O)n(C)c3=O)N=C3c4ccccc4C(=O)C32)c1 (centres undefined) | 8.2 µM (active) |

| SMILES | Potency |
| --- | --- |
| CCSc1nnc(NC(=O)c2ccc(C)cc2)s1 | inactive |
| Cc1ccc(Cl)cc1NC(=O)COC(=O)C1CCCCC1 | inactive |
| Oc1ccc(/C=N/NC2=NCCCCC2)c(O)c1 | inactive |
| CC1CCN(C(=O)C2CCN(S(=O)(=O)N3CCC4(CC3)OCCO4)CC2)CC1 | inactive |
| COc1cccc(N2C(=O)CN(Cc3ccccc3)C2=S)c1 | inactive |
| CC(C)Cc1oc(C(=O)O)cc1CN | inactive |
| O=C1Nc2c(Br)cc(Br)cc2C1(O)N1CCOCC1 (centres undefined) | 5.17 µM (active) |
| Cc1ccc2c(c1)C1CN(C)CCC1N2C(=S)Nc1ccc(OC(F)F)cc1 (centres undefined) | inactive |
| Cc1[nH]c(=O)c(C(=O)/C=C/c2ccccc2)c2c1CCCC2 | 5.8 µM (active) |
| COc1cc(NS(=O)(=O)c2cccs2)cc(OC)c1 | inactive |
| Cc1cnc(CN(C)C(=O)CC2C(=O)NCCN2Cc2cccc(F)c2F)[nH]1 (centres undefined) | inactive |
| Cc1nc2ccccc2n1CC(O)c1ccccc1 (centres undefined) | inactive |
| COc1cc(N2C(=O)CSC2=S)cc(OC)c1OC | inactive |
| Cc1ccc(C)c(NC(=O)C(c2ccccc2)N2CCN(CC(=O)NC3CC3)CC2)c1 (centres undefined) | inactive |
| COC(=O)C(C)n1cnc2c(nnn2-c2ccc(F)cc2)c1=O (centres undefined) | inactive |
| CCOC(=O)C1CCN(c2ncnc3c2c(-c2ccccc2)cn3-c2ccc(C)cc2)CC1 | 20.6 µM (active) |
| COCC(=O)Nc1c(I)c(C(=O)NCC(O)CO)c(I)c(C(=O)N(C)CC(O)CO)c1I (centres undefined) | inactive |
| COc1ccc(-c2csc3nc(-c4ccccc4F)oc(=O)c23)cc1OC | 18.4 µM (active) |
| O=C(CC12CC3CC(CC(C3)C1)C2)Nc1ccc2c(c1)COC2=O | 13 µM (active) |
